Test results from PubChem BioAssay (NCI).
Compounds without any hit were thinned out: in the full panel of roughly 79,000, 15% have a hit. Activity calls are given as the source filed them. No stated cut-off is given here; in the data, active means growth inhibition above about 70%; inactive means the rest.

Columns and labels:
[1] = NCI Yeast Anticancer Drug Screen. Data for the rad50 strain (AID 155);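 further: 0% = growth of vehicle-only cultures of the same strain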; details: S. cerevisiae rad50 strain growth inhibition, active compounds read high
Method in brief: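 A DNA repair-deficient yeast mutant serves as the test organism; compound-induced growth inhibition is calculated against vehicle-treated cells.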

[2] = NCI Yeast Anticancer Drug Screen. Data for the mec2-1 strain (AID 157); details: S. cerevisiae mec2-1 strain, active compounds read high
Method in brief: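 mec2-1 yeast strain, carrying an alteration in DNA damage repair or cell cycle control, was exposed to compounds; growth inhibition was measured relative to vehicle-treated controls.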

[3] = NCI Yeast Anticancer Drug Screen. Data for the sgs1 mgt1 strain (AID 161);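 further: 0% = growth of cultures given vehicle only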; details: S. cerevisiae sgs1 mgt1 strain, active compounds read high
Method in brief: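 Compounds are added to genetically altered yeast, and growth is compared with cultures given vehicle alone to give percent inhibition.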

[4] = NCI Yeast Anticancer Drug Screen. Data for the cln2 rad14 strain (AID 165);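 further: 0% = growth equal to vehicle treated cultures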; details: S. cerevisiae cln2 rad14 strain, active compounds read high
Method in brief: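 Yeast carrying cln2 and rad14 alterations (cell cycle control and DNA damage repair) were exposed to compounds. Growth inhibition was measured against vehicle-treated controls.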

[5] = NCI Yeast Anticancer Drug Screen. Data for the bub3 strain (AID 167); details: S. cerevisiae bub3 mutant strain, active compounds read high
Method in brief: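 Inhibition values come from growth of compound-treated mutant yeast normalised to vehicle-treated controls.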

[6] = NCI Yeast Anticancer Drug Screen. Data for the mlh1 rad18 strain (AID 175); details: S. cerevisiae mlh1 rad18 strain growth inhibition, active compounds read high
Method in brief: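 Growth inhibition of the yeast strain was measured after compound exposure and expressed relative to vehicle-treated controls. The strain carries defined defects in DNA damage repair.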

[7] = at 5.0 µM (retest, dose inferred, filed as 0.5)
[8] = at 50.0 µM (retest, dose inferred, filed as 5.0)

Measured: growth inhibition

Nc1ccc2c(SCCCCCCCCSc3c4ccccc4nc4cc(N)ccc34)c3ccccc3nc2c1
inactive: [1]; [7] 1% | [1]; at 50.0 µM 48.9% | [2]; [7] 1% | [2]; [8] 67% | [2]; at 50.0 µM 9.15% | [3]; [7] -2% | [3]; at 50.0 µM 22.9% | [4]; [7] -4% | [4]; [8] 32% | [4]; at 50.0 µM 33.2% | [5]; [7] -3% | [5]; at 50.0 µM -4.05% | [6]; [7] 2% | [6]; at 50.0 µM 32%
active: [1]; [8] 74% | [3]; [8] 72% | [5]; [8] 72% | [6]; [8] 94%

COC12CC(=O)C(C(C)=O)=C(O)C1(C)c1c(OC(C)=O)c(C)c(O)c(C(C)=O)c1O2 (configuration not stated)
active: [3]; [8] 73% | [5]; [8] 92% | [6]; at 50.0 µM 92.8%
inactive: [1]; [7] 17% | [1]; [8] 57% | [1]; at 50.0 µM 45.1% | [2]; [7] 14% | [2]; [8] 63% | [2]; at 50.0 µM 52.3% | [3]; [7] 31% | [3]; at 50.0 µM 19.2% | [4]; [7] 19% | [4]; [8] 50% | [4]; at 50.0 µM 41% | [5]; [7] 62% | [5]; at 50.0 µM 43.5% | [6]; [7] 19% | [6]; [8] 64%

O=C1c2ccccc2C(O)(c2ccccc2)N1c1ccc([N+](=O)[O-])cc1 (configuration not stated)
active: [1]; [8] 99% | [1]; at 50.0 µM 99% | [2]; [8] 100% | [2]; at 50.0 µM 99.3% | [3]; [8] 99% | [3]; at 50.0 µM 99.3% | [4]; [8] 99% | [4]; at 50.0 µM 98.9% | [5]; [8] 99% | [5]; at 50.0 µM 99% | [6]; [8] 99% | [6]; at 50.0 µM 99.3%
inactive: [1]; [7] 7% | [2]; [7] 10% | [3]; [7] 0% | [4]; [7] -3% | [5]; [7] -2% | [6]; [7] 5%

O=C(C=P(c1ccccc1)(c1ccccc1)c1ccccc1)c1ccc(Cl)cc1
active: [1]; [8] 98% | [1]; at 50.0 µM 98.8% | [2]; [8] 99% | [2]; at 50.0 µM 99.2% | [3]; [8] 99% | [3]; at 50.0 µM 99% | [4]; [8] 98% | [4]; at 50.0 µM 98.7% | [5]; [8] 99% | [5]; at 50.0 µM 98.5% | [6]; [8] 99% | [6]; at 50.0 µM 99%
inactive: [1]; [7] 5% | [2]; [7] 12% | [3]; [7] 19% | [4]; [7] -10% | [5]; [7] 16% | [6]; [7] -16%

COC1/C=C\OC2(C)Oc3c(C)c(O)c4c(O)c(c5[nH]c(-c6ccccc6)nc5c4c3C2=O)NC(=O)/C(C)=C\C=C\C(C)C(O)C(C)C(O)C(C)C(OC(C)=O)C1C (configuration not stated)
inactive: [1]; [7] 29% | [2]; [7] 30% | [3]; [7] 20% | [4]; [7] 44% | [5]; [7] 14% | [6]; [7] 19%
active: [1]; [8] 84% | [1]; at 50.0 µM 88.5% | [2]; [8] 94% | [2]; at 50.0 µM 91.1% | [3]; [8] 88% | [3]; at 50.0 µM 91.7% | [4]; [8] 91% | [4]; at 50.0 µM 88.6% | [5]; [8] 89% | [5]; at 50.0 µM 88.6% | [6]; [8] 94% | [6]; at 50.0 µM 90%

O=[N+]([O-])c1ccc(C(Br)(Br)c2ccc([N+](=O)[O-])cc2)cc1
active: [1]; [7] 99% | [1]; [8] 99% | [1]; at 50.0 µM 99.7% | [2]; [7] 97% | [2]; [8] 100% | [2]; at 50.0 µM 99.7% | [3]; [7] 100% | [3]; [8] 100% | [3]; at 50.0 µM 99.8% | [4]; [7] 95% | [4]; [8] 99% | [4]; at 50.0 µM 99.3% | [5]; [7] 80% | [5]; [8] 99% | [5]; at 50.0 µM 99.5% | [6]; [7] 93% | [6]; [8] 99% | [6]; at 50.0 µM 99.5%

CN1CCCC(C(=O)OCC(=O)C2(O)CCC3C4CCC5=CC(=O)CCC5(C)C4C(O)CC32C)C1 (configuration not stated)
inactive: [1]; [7] 13% | [1]; [8] 11% | [1]; at 50.0 µM 29.2% | [2]; [7] -5% | [2]; [8] 0% | [2]; at 50.0 µM 5% | [3]; [7] -7% | [3]; [8] 5% | [3]; at 50.0 µM -11% | [4]; [7] 3% | [4]; [8] 8% | [4]; at 50.0 µM 38.4% | [5]; [7] -7% | [5]; [8] 9% | [5]; at 50.0 µM 12.4% | [6]; [7] -3% | [6]; [8] 35% | [6]; at 50.0 µM 42.9%

C/C=C/C=C\C1OC(O)([C@H](CC)C(=O)NC/C=C/C=C(\C)[C@H](OC)C(C)C2OC(\C=C/C=C/C=C(\C)C(=O)c3c(O)ccn(C)c3=O)[C@H](O)[C@@H]2O)C(O)C(O)C1(C)C (some centres not stated)
inactive: [1]; [7] -23% | [1]; [8] -46% | [1]; at 50.0 µM 35.5% | [2]; [7] -26% | [2]; [8] -18% | [2]; at 50.0 µM 9.5% | [3]; [7] -13% | [3]; [8] 34% | [4]; [7] -14% | [4]; [8] 35% | [4]; at 50.0 µM 26.9% | [5]; [7] -42% | [5]; [8] -26% | [5]; at 50.0 µM 26.1% | [6]; [7] -41% | [6]; [8] -62% | [6]; at 50.0 µM 17%
active: [3]; at 50.0 µM 80.5%

ClC(Cl)(Cl)C1=CC2c3ccccc3C1c1ccccc12
active: [1]; [8] 91% | [1]; at 50.0 µM 89.7% | [2]; [8] 91% | [3]; [8] 91% | [3]; at 50.0 µM 87.8% | [4]; [8] 90% | [5]; [8] 92% | [6]; [8] 92% | [6]; at 50.0 µM 89.5%
inactive: [1]; [7] -14% | [2]; [7] 0% | [2]; at 50.0 µM 21.6% | [3]; [7] -7% | [4]; [7] -3% | [4]; at 50.0 µM 22.8% | [5]; [7] -9% | [5]; at 50.0 µM 28.7% | [6]; [7] -6%
